Experimental data taken from ChEMBL document CHEMBL3988442, “University of Dundee, Small-Polar-MMV Screening Library” (2021).
The whole screen tested about 69,000 compounds, of which about 50 (0.07%) showed an effect of 50% or more. Only a selection was taken, and strong results are over-represented in it overall.

Molecular target: Lysine--tRNA ligase (Plasmodium falciparum (isolate 3D7)) (UniProt Q8IDJ8)
Assay: Pf-KRS-1 (Lysyl-RNA Synthetase-1, KRS-1, cytosolic KRS) from Plasmodium falciparum. Inhibitor assay, 384 well plate, luminescence read.
Format: functional
Design: scale not given: in the data most compounds retested in dose-response had high values
Conditions: 30 µM

Sequence of Lysine--tRNA ligase (Plasmodium falciparum (isolate 3D7)) (Q8IDJ8 1-583): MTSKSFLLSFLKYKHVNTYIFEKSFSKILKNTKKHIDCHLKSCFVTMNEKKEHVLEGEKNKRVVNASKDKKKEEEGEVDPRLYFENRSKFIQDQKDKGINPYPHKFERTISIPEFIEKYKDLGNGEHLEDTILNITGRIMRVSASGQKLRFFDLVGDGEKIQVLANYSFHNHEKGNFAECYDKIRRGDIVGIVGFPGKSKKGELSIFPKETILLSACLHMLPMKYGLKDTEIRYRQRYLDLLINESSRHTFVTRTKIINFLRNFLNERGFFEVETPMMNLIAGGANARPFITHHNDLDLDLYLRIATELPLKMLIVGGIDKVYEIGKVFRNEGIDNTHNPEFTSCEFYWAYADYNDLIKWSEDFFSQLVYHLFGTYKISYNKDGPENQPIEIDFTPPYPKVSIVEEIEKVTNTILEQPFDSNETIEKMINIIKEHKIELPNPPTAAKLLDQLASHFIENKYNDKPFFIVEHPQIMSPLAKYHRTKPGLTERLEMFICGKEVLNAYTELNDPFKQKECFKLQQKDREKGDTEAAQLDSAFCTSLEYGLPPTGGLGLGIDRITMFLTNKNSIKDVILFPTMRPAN

Compound	Percent Effect
O=C(N1CCCO1)[C@@]12CCO[C@@H]1CCN(Cc1ccccc1)C2	4.7%
O=C(c1cocn1)N1C[C@H]2CCC[C@@]2(COCc2cccnc2)C1	2.44%
Cc1cccc(CN2C[C@H](NS(C)(=O)=O)[C@@H]3OCCC[C@@H]32)n1	0.332%
Cc1ccc(-c2ccc(C3CNCCO3)nc2)cc1 (stereo not drawn)	5.24%
CNc1nc2c(s1)C(c1ccccc1F)CC(=O)N2 (stereo not drawn)	79.2%
CCO[C@@H]1CC[C@H]2[C@H]1OCCN2Cc1ccoc1	2.1%
CC(C)n1nc2c(cc1=O)CN(CC1CCCCO1)CC2 (stereo not drawn)	11.8%
COc1ccc(C2CC(=O)Nc3nc(N4CCOCC4)sc32)cc1 (stereo not drawn)	82.2%
CCCN(C(=O)c1cccnc1)c1nc2c(s1)CCc1c-2cnn1C	44%
CCOCC1CN(Cc2ccc(OC)cc2)Cc2nn(CC3CC3)cc21 (stereo not drawn)	60.3%
CCCN(C(=O)c1ccccn1)c1nc2c(s1)CCc1c-2cnn1C	50.4%
COc1cccc(-c2ncc(CN3C[C@@H]4CC[C@H](C3)N(C)C4=O)s2)c1	-4.12%
CC(NC(=O)C1=NN(C)C(=O)CC1)c1ccc(Cl)cc1Cl (stereo not drawn)	57.8%
CO[C@H]1CCN(C2CCC2)[C@@H]2CN(Cc3ccncc3)C[C@H]12	3%
CC(C)CN1Cc2nc(N3CCC(O)CC3)ncc2C1=O	4.55%
CS(=O)(=O)NC[C@@H]1OC[C@H]2CN(Cc3ccccc3)CC[C@H]21	3.37%
CC(C)=CCN1C(=O)[C@H]2CC[C@@H]1CN(C(=O)CCc1n[nH]c(C)c1C)C2	-4.7%
CCCN(CCc1cccc(F)c1)c1ccc2nnnn2n1	10.9%
COc1ccc(OC)c(C2CCN(CC(C)(C)N3CCOCC3)C2)c1 (stereo not drawn)	1.11%
O=C1CC(c2ccccc2F)c2c(n3ccsc3nc2=O)N1 (stereo not drawn)	6.5%
c1cnnc(N[C@@H]2CC[C@@H]3CN(Cc4c[nH]c5ccccc45)C[C@@H]32)c1	0.669%
Cn1cc(NC(=O)N2CCC(c3ccccc3)CC2)ccc1=O	45.4%
CCOc1cccc(C2CC(=O)NCc3nc(N4CCCC4)sc32)c1 (stereo not drawn)	1.45%
Cc1cc(=O)n(C)cc1NC(=O)Cc1cc(F)ccc1F	69.1%
CCCN(C(=O)c1cnccn1)c1nc2c(s1)CCc1c-2cnn1C	10.8%
c1cnc(N2CC[C@@H]3CN(Cc4ccncc4)CCO[C@@H]3C2)nc1	4.97%

Compound	Percent Effect
Cc1cc(=O)n(C)cc1NC(=O)Cc1ccc(C(F)(F)F)cc1	1.6%
CN(C)C(=O)[C@@H]1C[C@@H]2CCN(C3CCOCC3)C[C@H]2O1	1.18%
Cn1nc2c(cc1=O)CN(CC1CCCCO1)CC2 (stereo not drawn)	50.5%
O=c1[nH]c2c(c(=O)n1C1CCCCC1)CCC2Nc1ccccc1 (stereo not drawn)	24.4%
O=C(Nc1ccccc1)[C@H]1C[C@@H]2CN(S(=O)(=O)c3ccccc3)C[C@H]1O2	1.2%
COc1cccc(CNc2nc(N3CCOCC3)ns2)c1OC	-2.52%
COCCN1C[C@H]2CN(Cc3cccc(OC)c3)CCN2C1=O	8.64%
CNc1nc2c(s1)C(c1ccc(F)cc1Cl)CC(=O)N2 (stereo not drawn)	82%
Fc1ccccc1CN1C[C@@H]2OCCN(c3ncccn3)[C@@H]2C1	-1.46%
O=c1[nH]c2c(c(=O)n1C1CCCCC1)CCC2Nc1ccccn1 (stereo not drawn)	28.1%
CCN(Cc1cccc(F)c1)c1ccc2nnnn2n1	50.8%
Cc1ccsc1C1CC(=O)Nc2c1cnn2C(C)C (stereo not drawn)	3.08%
CSCC[C@H]1CN2CCC[C@H]2CN1Cc1coc2ccc(C)cc2c1=O	-1.05%
CC(O)(CNc1ccc(Cl)c(C#N)n1)c1ccsc1 (stereo not drawn)	59%
COC(=O)c1ccc(CNC(=O)Nc2ccc(=O)n(C)c2)cc1	-0.542%
COc1cccc(-c2n[nH]c3c2CN(C(=O)c2cc(C)n(C)n2)CC3)c1	-1.18%
COc1ccc(CC(=O)N2CC[C@@H]3CN(C)S(=O)(=O)[C@@H]3CC2)cc1	3.63%
CN1C[C@H]2CNC[C@@]2(C(=O)N2CCN(c3ncccc3C#N)CC2)C1	4.21%
c1cnc2c(-c3nccn3C[C@@H]3CCCN4CCCC[C@H]34)cccc2c1	1.5%
Cc1noc(C)c1CN1CC[C@H]2C[C@H](c3nccs3)O[C@@H]2C1	-0.715%
CNc1nc2c(s1)C(c1c(F)cccc1Cl)CC(=O)N2 (stereo not drawn)	70%
COc1ccccc1C1CC(=O)Nc2c1c(=O)[nH]n2C(C)C (stereo not drawn)	-1.35%
CCO[C@@H]1CN(S(=O)(=O)c2cn(C)cn2)[C@@H]2CCCO[C@@H]21	3.16%
COC(=O)c1ccc2ccn(CC3CCCO3)c(=O)c2c1 (stereo not drawn)	12.9%
COCCN1CCC(CNC(=O)c2c[nH]c(=O)c(Cl)c2)CC1	2.11%
COc1ccc(C2CC(=O)NCc3nc(N(C)C)sc32)c(O)c1 (stereo not drawn)	1.01%

Compound	Percent Effect
CCCn1cc(NC(=O)c2ccc(NC(=O)NC3CC3)cc2)ccc1=O	3.05%
Cc1cccc(CO[C@H]2CN(c3nnc(C)s3)[C@@H]3CCCO[C@H]23)n1	3.74%
COCCN(C(=O)c1cnccn1)c1nc2c(s1)CCc1c-2cnn1C	8.73%
COCC(=O)N1C[C@@H](OCc2ccncc2)[C@@H]2OCCC[C@@H]21	0.763%
CN(C(=O)c1ccccn1)c1nc2c(s1)CCc1c-2cnn1C	0.965%
Cn1nc2c(cc1=O)CN(Cc1nc(-c3ccco3)no1)CC2	5.02%
O=C(c1ccc(=O)[nH]n1)N1CCCC1C1CCCC1 (stereo not drawn)	9.62%
COC(=O)c1ccc2ccn(CC3COCCO3)c(=O)c2c1 (stereo not drawn)	26.4%
CCC(=O)N1CC[C@H]2C(=O)N(Cc3ccc(OC)cc3)CCO[C@H]2C1	4.55%
CNc1nc2c(s1)C(c1ccccc1Cl)CC(=O)N2 (stereo not drawn)	84.5%
Cn1ncc2c1NC(=O)CC2c1ccc(Cl)cc1Cl (stereo not drawn)	9.51%
c1coc(-c2nc3c(c(N4CCCN5CCC[C@H]5C4)n2)CCNCC3)c1	0.644%
CCCN1CCN(C(=O)c2cc3ccccc3cn2)[C@H]2CS(=O)(=O)C[C@H]21	4.93%
CCCN(C(=O)c1ccncc1)c1nc2c(s1)CCc1c-2cnn1C	16.2%
O=c1[nH]nc(-c2cccs2)c2sc(N3CCOCC3)nc12	7.56%
Cn1cc(NC(=O)N2CCC(CN3CCCC3)CC2)ccc1=O	0.985%
O=C(NC1CC(F)(F)C1)[C@]12COC[C@H]1CN(Cc1ccsc1)C2	3.2%
Cc1cccc(NC2CCc3c2[nH]c(=O)n(C2CCCCC2)c3=O)c1C (stereo not drawn)	32.2%
N#Cc1cc2c(=O)n(CC(O)Cc3ccccc3)ccc2[nH]c1=O (stereo not drawn)	4.36%
CN1[C@H](CN2CCCC2)C[C@@H]2CN(C(=O)Cc3cccs3)CC[C@@H]21	-1.4%
COc1ccc(CNC(=O)Nc2ccc(CN3CCOC3=O)cc2)cc1	0.788%
COc1ccc(C2CC(=O)Nc3c2cnn3C)cc1 (stereo not drawn)	-3.99%
COc1cccc(C2CC(=O)Nc3nc(N4CCCCC4)sc32)c1OC (stereo not drawn)	84.4%
CC(C)CN1Cc2nc(N)ncc2C1=O	91.2%
O=c1c(CN2CC3CCCN3C[C@@H]2CCO)coc2ccc(Cl)cc12 (stereo partly drawn)	0.683%
Cc1noc([C@]23COC[C@H]2CN(C(C)C)C3)n1	2.71%

Compound	Percent Effect
CC(C)C1CCCN1C(=O)Nc1ccc(=O)n(C)c1 (stereo not drawn)	81%
Cc1cc(CN2CCc3cncnc3C2)no1	8.95%
O=c1[nH]c2c(c(=O)n1C1CCCCC1)CCC2NCc1ccccc1 (stereo not drawn)	11.2%
Fc1cccc(CCN(c2ccc3nnnn3n2)C2CC2)c1	5.52%
CCCn1cc(NC(=O)c2ccncc2)ccc1=O	36.1%
COCCN1CCO[C@@H]2CN(Cc3ccc(C)o3)C[C@@H]2C1	3.96%
CN1C[C@@H]2CC[C@H](CC1=O)N2C(=O)c1ccc(-c2ccccc2)[nH]c1=O	16.3%
CCCn1cc(NC(=O)c2cccnc2O)ccc1=O	10.4%
COC(=O)c1ccc2ccn(CC3CCCCO3)c(=O)c2c1 (stereo not drawn)	78.6%
CCn1ncnc1C1CC(=O)NCc2nc(N3CCOCC3)sc21 (stereo not drawn)	0.366%
CC1CCC(N2Cc3nc(N)ncc3C2=O)CC1 (stereo not drawn)	73.8%
COCC(=O)N1CCN(S(=O)(=O)c2ccccc2)[C@H]2CS(=O)(=O)C[C@H]21	2.66%
c1ccc(CO[C@@H]2CN(Cc3ccoc3)[C@@H]3COC[C@@H]32)nc1	-0.514%
COc1ccc(OC)c(C2CC(=O)Nc3nc(N4CCOCC4)sc32)c1 (stereo not drawn)	84.5%
Cc1nnsc1CN1C[C@H]2CC[C@@H]1CN(Cc1ccccc1)C2	2.23%
Cn1cc(NC(=O)CCc2ccsc2)ccc1=O	7.87%
O=C(c1ccco1)N1CC[C@@H]2O[C@H](COCC3CCOCC3)CC[C@@H]21	0.363%
COCC(=O)N1CC[C@H]2[C@H]1CCN2CC(C)C	7.19%
CNc1nc2c(s1)C(c1ccc(Cl)cc1Cl)CC(=O)N2 (stereo not drawn)	47.4%
CC1(C)CC(N2Cc3nc(N)ncc3C2=O)CC(C)(C)N1	1.77%
COCc1nc2cc(NCc3csc(C)n3)ccc2o1	10.7%
CCCN1CCN(C(=O)c2cccc3cccnc23)[C@H]2CS(=O)(=O)C[C@H]21	-0.361%
O=c1c(CN2CCCCC2)coc2ccc(Cl)cc12	62.1%
CS(=O)(=O)N1C[C@@H]2COC[C@@H](CC(=O)N3CCCCO3)[C@@H]2C1	-2.78%
COc1cccc(-c2n[nH]c3c2CN(C(=O)c2ccncc2)CC3)c1	0.631%
